# Reference: ChEMBL document CHEMBL4513216, “Probing the Open Global Health Chemical Diversity Library for Multistage-Active Starting Points for Next-Generation Antimalarials” (ACS Infect Dis, 2020)
# In all, about 65,000 compounds went through this assay and about 2,100 (3.2%) showed an effect of 50% or more. The median lay at about -52%. For the sample, strong results were picked, then their nearest neighbours and some compounds at random.
# System: Plasmodium falciparum
# Assay: Screen against P. falciparum Asexual Blood Stage (ABS), at 5uM
# Format: functional, Dd2
# Conditions: tested at 5 uM
row,Structure (SMILES),INHIBITION
1,CCN1CCN(S(=O)(=O)c2cc(Cl)c(Cl)cc2C)CC1,70.9%
2,Cc1ncc(CN2CCC3(CCCN(CC4CCC4)C3)C2)cn1 (centres undefined),-45.2%
3,Cc1ccc(C(=O)N[C@H]2CN(CCO)C[C@@H]2C2CC2)cc1Cl,52.2%
4,CN(C)c1ncc2c(n1)C1(CCN(CC3CC3)C1)COC2 (centres undefined),-2.79%
5,Cn1cc(CN2C[C@H]3CCC[C@@]3(COc3cccnc3)C2)cn1,17.2%
6,COCC1CC2(CCN(CC3CC3)CC2)CN1Cc1ccccn1 (centres undefined),42.4%
7,Clc1ccc(C2(CNC3=NCCN3)CCCCC2)cc1,90.2%
8,Cc1cnn(CCNCc2csc(-c3ncccn3)n2)c1,71.5%
9,CC(Cc1ccccn1)N(C)Cc1ccc2c(c1)CCO2 (centres undefined),8.31%
10,c1ccn2c(C3CCCN(c4ncnc5c4CCNC5)C3)nnc2c1 (centres undefined),76.2%
11,CC(C)[C@H](CO)Nc1nccc(-c2c[nH]nc2-c2ccncc2)n1,83.9%
12,CC(Cn1cccn1)NCc1csc(-c2ccsc2)n1 (centres undefined),-88.6%
13,Cc1cc(CNC(=O)CCc2ccc(S(N)(=O)=O)cc2)no1,-28.2%
14,COCCN1C[C@@H]2[C@@H](OC)CCN(S(=O)(=O)c3cccnc3)[C@@H]2C1,-22.8%
15,COc1cccc(CNC(C)c2ccc(-n3ccnc3)cc2)c1O (centres undefined),79.5%
16,Cc1c[nH]c(CN2CCC3(CCCN(Cc4ccc(F)c(F)c4)C3)C2)n1 (centres undefined),80.3%
17,Fc1cccc(O[C@@H]2C[C@H]3CN(Cc4ccccn4)CCN3C2)c1,-29.8%
18,O=C(Nc1cccnc1)[C@@H]1C[C@H]2OCC[C@H]2N(Cc2nccs2)C1,-80.7%
19,Cc1cc(CN2CC[C@@H]3O[C@@H](c4nnc(C)o4)C[C@H]3C2)no1,-68.8%
20,COc1ccccc1COCC(O)CN1CC(n2cccn2)C1 (centres undefined),78.9%
21,O=C1CCCN1CCN1CC=C(c2cnn(C3CCS(=O)(=O)C3)c2)CC1 (centres undefined),-88.6%
22,CN(C)CC(=O)N1CCC2(CCc3cc(-c4cccnc4)ccc32)CC1,80.1%

row,Structure (SMILES),INHIBITION
1,COc1cc(N2CCC[C@]3(C(=O)O)CN(C(C)C)C[C@@H]3C2)ncn1,-85.1%
2,COc1ncccc1CN1CC[C@H]2O[C@@H](c3nnc(C)o3)CC[C@H]21,-71.9%
3,O=S(=O)(C1CC1)N1CCOC2(CCCN(Cc3ccccn3)C2)C1 (centres undefined),-97.5%
4,CCOc1cccc(CNC(C)c2ccc(-n3ccnc3)cc2)c1O (centres undefined),75%
5,CCN1CCc2c(cccc2NC(=O)N(C)C2CCSC2)C1 (centres undefined),-40.2%
6,COc1ccccc1C1SCC(=O)Nc2c1c(=O)[nH]n2C1CCCCC1 (centres undefined),-98.6%
7,CC[C@@H]1N(Cc2ccccn2)CCC[C@]12CCC(=O)N2CCOC,-116%
8,Cc1ncsc1CN1CCO[C@H]2[C@H](Oc3ccccn3)CC[C@@H]21,-24.4%
9,c1ccc(COC[C@@]23CCC[C@@H]2CN(Cc2ccccn2)C3)nc1,-56.9%
10,O=C(NC[C@H]1C[C@@H]2CCN1C[C@@H]2CN1CCCCC1)c1ccco1,-92.2%
11,CCO[C@@H]1CC[C@H]2[C@H]1OCCN2Cc1ccoc1,-43.3%
12,Cn1c(=O)n(C)c2cc(C3SCC(=O)Nc4ccsc43)ccc21 (centres undefined),-86.5%
13,COC(=O)N1C[C@@H]2CC[C@H]1CN(Cc1ccncc1)C2,-81.6%
14,CNC(=O)[C@H]1C[C@@H]2CN(Cc3cccnc3OC)C[C@@H]2N1C(C)=O,38.2%
15,CCOc1ccc(C2SCC(=O)Nc3c2c(=O)[nH]n3C(CC)CC)cc1 (centres undefined),-144%
16,Cc1ccc(N2C[C@H]3CCN(Cc4ccncc4)C[C@H]3C2)nn1,-4.71%
17,Cc1nn(C)c(C)c1CN1CCNCC1,-133.5%
18,CNC(=O)c1ccc2c(c1)C1(CCN(CC3CC3)CC1)C(=O)N2,-44.8%
19,c1cnc(NC[C@@H]2CCC[C@@H]3CN(Cc4csnn4)C[C@@H]32)nc1,47.7%
20,CO[C@@H]1CCN(c2ncc(F)cn2)[C@@H]2CN(CC3CC3)C[C@@H]21,6.1%
21,CN1CCC2(CC1)C(=O)N(C)c1ccc(F)cc12,-95.4%
22,Cn1ccnc1NC[C@@H]1CCC[C@@H]2CN(Cc3cccnc3)C[C@@H]21,-26.3%

row,Structure (SMILES),INHIBITION
1,Cc1ccc(CN(CCCn2ccnc2)Cc2c(F)cccc2F)s1,81.5%
2,CC(C)c1ncc(Cl)c(C(=O)N2CCCN3CCCC3C2)n1 (centres undefined),-79%
3,Cc1ncc(CN(C)C2CCCN(CCc3ccccc3)C2)n1C (centres undefined),90%
4,Cc1cccc(CN2CC[C@H]3C[C@H](C)O[C@@H]3C2)n1,-37.4%
5,O=C(c1cccc(F)c1)N1C[C@H]2CN(Cc3ccccn3)C[C@H]2C1,0.82%
6,COc1ccc(CN2CCC3(CCCN(c4ncc(F)cn4)C3)C2)cc1 (centres undefined),87.1%
7,Cc1cc(CN2CCC(C3CCN(CCc4ccccc4)CC3)C2)[nH]n1 (centres undefined),93.5%
8,Cc1noc(C)c1CN1CC[C@H]2C[C@H](c3nccs3)O[C@@H]2C1,-8.14%
9,c1cc(-c2n[nH]cc2-c2ccnc(N3CCCC3)n2)ccn1,81.1%
10,Cc1cnc(N2CCCC3(CCCN3CC(=O)N(C)C)C2)nc1 (centres undefined),-98.2%
11,Cc1cccc(CN2CC3C[C@]3(NC(=O)c3ccco3)C2)n1 (some centres undefined),-83.2%
12,Cc1noc(C)c1CN1C[C@H]2CN(Cc3cccc(F)c3)C[C@H]2C1,55.4%
13,COc1c(C)cnc(CN2CCC(N(C)C(C)C(N)=O)CC2)c1C (centres undefined),78.2%
14,CCn1cc(CN2CCCN(C(=O)Cc3cccs3)CC2)cn1,-85.9%
15,O=C(C1CCCCC1)N1C[C@@H]2CCNC[C@@H]21,9.5%
16,CN(C)CCN1CCN(CC2CC2)c2ncccc2C1,10.4%
17,COc1cccc(CC(=O)N2CCCSCC2CN2CCCC2)c1 (centres undefined),54.7%
18,Cc1cc(CN2C[C@@H]3COC[C@]3(COCC(=O)N(C)C)C2)no1,-23%
19,Cn1cc(CN2CCC[C@]3(C[C@H](Oc4ccccn4)CO3)C2)cn1,-23.8%
20,CN1CCC2(CC1)C(=O)N(c1cccnc1)c1ccc(F)cc12,59.5%
